Screening results: PubChem BioAssay, National Center for Advancing Translational Sciences (NCATS)
Most compounds without a hit are left out; they make up all but 10% or so of the library.
HEK293 tox – HEK 293 cell cytotoxicity; actives 6.6% (n = 94,000); Potency, µM (series often up to 115 µM), for the others: at the top dose activity change, negative = cytotoxicity, hits mostly inhibitors; AID 1345083; HEK 293 viability, ATP luminescence (CellTiter-Glo), 48-72 h; further: nearly all actives have a fitted effect of over 60% in size
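CellTiter-Glo luminescence (cellular ATP) was read after 48 or 72 hr of compound exposure at 37 degree Celsius. Cells were HEK 293 plated at 250 cells/well.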
NPR1 antag – antagonists of human natriuretic peptide receptor Npr1. Potency, µM (titrated, usually from 46.3 µM), for inactives: at the top dose activity change, negative = inhibition, usual class: inhibitors. HEK293 hNpr1 GloSensor cGMP, ANP-stimulated luminescence. P16066. actives 1.6% (n = 76,000). AID 1347048; calls by dose curve; further: nearly all actives have a fitted effect of over 60% in size
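Compound pre-incubated 30 min at room temperature on GloSensor-loaded HEK293 cells stably carrying hNpr1 and the pGS-40F cGMP biosensor. Stimulation uses hNppA at 0.1 nM final; luminescence is taken at baseline and 20 min post-agonist.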
GPT2 inhibitor – blocks human glutamate pyruvate transaminase 2; actives 0.25% (n = 100,000); Recombinant GPT2, coupled pyruvate oxidase/HRP Amplex Red fluorescence; Q8TD30; Potency, µM (top dose mostly 57.7 µM), for the others: at the highest dose activity change, negative = inhibition, most hits filed as inhibitors; further: nearly all actives have a fitted effect of over 60% in size
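Fluorescence of coupled pyruvate oxidase/HRP/Amplex Red system (50uM Amplex, 30 min, dark) reports pyruvate formed by GPT2. Enzyme reaction: 10ng/uL GPT2, 2mM L-alanine, 250uM a-KG, 30 min room temperature, pH 7.5; 50uM AOA control.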
NIH3T3 tox – cytotoxic compounds in NIH 3T3 cells | NIH 3T3 viability, CellTiter-Glo ATP luminescence, 48-72 h | Potency, µM (series often up to 96.7 µM), for the others: at the top dose activity change, negative = cytotoxicity, hits mostly inhibitors | actives 4.3% (n = 94,000); further: nearly all actives have a fitted effect of over 55% in size
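NIH 3T3 cells at 400 cells/well received 23 nL of compound by pintool and were incubated 48 or 72 h at 37 °C. Viability was read as ATP-coupled CellTiter-Glo luminescence.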
Luciferase inh – Photinus pyralis luciferase inhibition; P08659; purified P. pyralis luciferase, luminescence, biochemical; Potency, µM (top dose mostly 115 µM), most hits filed as inhibitors; actives 2.5% (n = 76,000); further: nearly all actives have a fitted effect of over 65% in size
Target sequence (P08659 whole entry, looked up): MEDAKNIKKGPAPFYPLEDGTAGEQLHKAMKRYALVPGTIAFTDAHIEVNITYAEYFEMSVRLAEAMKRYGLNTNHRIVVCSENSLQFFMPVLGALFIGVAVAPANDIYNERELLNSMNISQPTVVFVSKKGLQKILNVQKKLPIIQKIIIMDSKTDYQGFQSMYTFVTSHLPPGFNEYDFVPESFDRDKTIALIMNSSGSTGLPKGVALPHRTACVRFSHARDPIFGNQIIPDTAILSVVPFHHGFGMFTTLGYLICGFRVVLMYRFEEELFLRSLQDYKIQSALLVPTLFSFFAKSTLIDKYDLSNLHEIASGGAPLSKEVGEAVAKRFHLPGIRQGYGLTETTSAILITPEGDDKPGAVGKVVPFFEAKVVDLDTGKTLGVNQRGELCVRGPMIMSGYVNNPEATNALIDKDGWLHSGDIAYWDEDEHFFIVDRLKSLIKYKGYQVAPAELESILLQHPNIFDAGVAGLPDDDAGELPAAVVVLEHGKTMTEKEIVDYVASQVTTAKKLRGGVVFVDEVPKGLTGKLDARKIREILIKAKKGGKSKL
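Biochemical qHTS: compound (6-point titration) added to 10uM D-luciferin plus 10uM ATP in Tris acetate pH 7.5 buffer with Mg, Tween-20 and BSA, then purified enzyme at 10nM; light output imaged.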
* hit, by the source's call; i = inactive; ? = inconclusive; . = no result shown; [ ] = dose if it differs, or a comment. Unless noted, the call rests on the fitted dose curve; in most records, active means well fitted curve in the direction sought with a large enough effect; inconclusive means small, poorly fitted or top-dose-only effect, or another doubt; inactive means no such curve, though single readings can be large; an effect the other way counts as inactive or inconclusive. On the % scale 0 is the no-effect control and ±100 the full control effect; potency means the concentration at half of the fitted maximal effect.

SMILES	HEK293 tox	NPR1 antag	GPT2 inhibitor	NIH3T3 tox	Luciferase inh
CC(=O)N1CCC2(CC1)OC(=O)N(Cc1ccccc1)C2(C)c1cccnc1 (stereo unspecified)	i	6%[70.6 µM]	i	?	i
O=C(C1CC1)N1CCN(CCCn2nc3n(c2=O)CCCC3)CC1	5%[172 µM]	.	.	-7%[138 µM]	.
CNC(=O)N1CCC(Cc2noc(C3CCOCC3)n2)C1 (stereo unspecified)	-23%	-6%	i	-1%	i
O=C1COCC2(CN1Cc1cccc(OC(F)(F)F)c1)CN(c1ccccc1F)C2	89µM*	0%[70.6 µM]	-18%[88.5 µM]	89µM*	i
COc1cccc(CNc2ccc(S(=O)(=O)Nc3nc4ccccc4s3)cc2)c1O	.	.	3%	.	.
Cc1ccc(OCc2nnc(NC(=O)NCCc3cnc[nH]3)s2)cc1	?	2%	i	?	i
CCC(c1cccs1)N1C(=O)[C@H]2CN(S(=O)(=O)c3ccc(F)cc3F)C[C@H]2C1=O (stereo partly specified)	-1%	1%	-2%	-26%	i
Cc1cccc(N2CCN(C(=O)CCc3ccnc(N4CCCC4)c3)CC2)c1	?	-15%	i	-22%	i
O=C(c1ccc2cc[nH]c2c1)N1CCC(N2CC(OCC3CC3)C23CCCCC3)CC1 (stereo unspecified)	50µM*	2%	?	?	i
Cc1ccc(C2c3cc(OCc4nc(C(=O)NCC5CC5)co4)ccc3CCN2C(=O)C2CC2)cc1 (stereo unspecified)	35µM*	-23%	4%	28µM*	i
Cc1ccccc1C(=O)NC1CCN(c2cc(-c3ccc(Cl)cc3)[nH]n2)C1 (stereo unspecified)	?	-14%	-10%	40µM*	i
COc1cccc(N2C(=O)NC(=NC3CCCCC3)C23CCN(Cc2ccccc2)C3)c1 (stereo unspecified)	-7%	.	i	-16%	.
CCN(CC)C(=O)CCc1c(C)nn(-c2ccccc2C)c1Oc1cccc(F)c1	40µM*	-16%	-1%	?	i
COc1ccc(CNC(=O)C[C@@H]2CCNC[C@@H]2Cc2cc(CC3CCCCC3)on2)cc1	28µM*	?	?	28µM*	i
Cc1cnc(CC2CCCN(C(=O)C3(c4ccccc4)CC3)C2)n1Cc1ccc(F)cc1 (stereo unspecified)	?	-3%	4%	?	i
O=C(NC1CCCc2c1cnn2-c1ccc(F)cc1F)c1c(F)cccc1Cl (stereo unspecified)	35µM*	?	-36%	?	i
Cc1ccccc1Nc1cnc2ccc(-n3ccnc3)nn12	?	4%[70.6 µM]	?	?	i
COc1cccc(CNC(=O)C2CCN(c3nccc(Nc4ccccc4OC)n3)CC2)c1	?	.	i	40µM*	.
C[S+](=O)([O-])CCn1ncc2cc(OCC3CCN(Cc4ccccc4)CC3)ccc21	?	6%[70.6 µM]	1%[88.5 µM]	?	i
Cc1cn2nc(C(=O)NCc3ccc(F)cc3F)cc2c(N(C)Cc2ccccc2)n1	?	2%	-10%	35µM*	i
CC[C@H](O)[C@@H]1N(C(=O)c2csc(-c3cccs3)n2)C2CCC1(O)CC2	?	.	.	-17%	.
O=C(NC1CCCN(c2cc(-c3ccc(F)cc3)[nH]n2)C1)c1ccc(F)c(F)c1 (stereo unspecified)	45µM*	-28%	i	?	i
COc1ccc(Nc2cnc3ccc(-c4ccc(F)cc4)nn23)cc1OC	?	-3%[70.6 µM]	4%[88.5 µM]	?	?
O=C1CC2(CCN(C(=O)c3ccccc3)CC2)Oc2ccccc21	?	2%[70.6 µM]	-4%[88.5 µM]	?	i
Cn1ccc2cc(-c3csc(CN4CC(C)(NC(=O)C5CC5)C4)n3)ccc21	?	?	0%[88.5 µM]	?	?
SMILES	HEK293 tox	NPR1 antag	GPT2 inhibitor	NIH3T3 tox	Luciferase inh
COc1ccc(-c2cc3c(=O)n(CCNC(=O)c4sccc4C)ccn3n2)cc1	?	-13%	-3%	-18%	4.5µM*
Cc1onc(-c2ccccc2Cl)c1-c1nc(C2CCOC2)no1 (stereo unspecified)	-26%	5%	-1%	-30%	i
CC(C)C[C@@H]1N[C@H](C(=O)O)Cc2cn(CC3CCC3)c3cccc1c23	71µM*	-11%[70.6 µM]	?	79µM*	i
COc1ccc(-c2cc(N3CCCC(NC(=O)c4nccc5ccccc45)C3)n[nH]2)cc1 (stereo unspecified)	?	-19%	?	?	?
O=c1c2nc(NCc3ccccc3)ccc2ncn1Cc1ccccc1	?	2%[70.6 µM]	-1%[88.5 µM]	35µM*	i
O=C(NCc1cccc(Cl)c1)c1ccc2nnc(CC3CC3)n2c1	?	.	-9%	?	.
O=C1COCC2(CN(Cc3cc(F)ccc3F)C2)CN1Cc1ccccc1	100µM*	1%[70.6 µM]	4%[88.5 µM]	-27%[138 µM]	i
Cc1ccc(C(=O)NCCn2cccc2-c2nc(-c3ccccc3)no2)cc1	-1%	-2%	-2%	-16%	0.89µM*
Cc1ccc(-c2c(C(=O)NCc3ccccc3)nc3sccn23)cc1	-7%	.	4%	-27%	.
COc1ccccc1C(=O)N1CCN(Cc2ccccc2-c2ccc(C)c(Cl)c2)CC1	?	.	-4%	35µM*	.
COc1ccc(OC)c(-c2cnc3[nH]cc(CC(=O)NCc4cccnc4)c3c2)c1	?	?	4%[88.5 µM]	?	i
CC(C)CC(=O)N1C[C@@H](Oc2ccccc2)C[C@H]1C(=O)N1CCOCC1	-18%	3%	i	-14%	i
COc1ccc(-c2ccc(-c3nc(CC(C)C)no3)cn2)c2cccnc12	25µM*	?	?	?	i
Cc1cccc(-n2nc(C)c(CCC(=O)N(C)C(C)C)c2Oc2ccccc2C)c1	?	?	i	28µM*	i
COc1ccccc1-c1cccc(CN2CCC(NC(=O)Cc3ccc(F)cc3)CC2)c1	?	.	?	32µM*	.
CC(=O)N1CCN(C(=O)c2ccc3nnc(C(C)(C)C)n3c2)CC1	i	.	-3%[88.5 µM]	-19%[138 µM]	.
O=C(NC1CCN(c2ccnc3ccnn23)CC1)c1ccncc1	?	.	i	?	.
COc1cccc(CN2CCc3c(cc(C(=O)Nc4ccc(C)cc4C)n3C)C2)c1	?	-2%	-1%	?	16µM*
Cc1ccc2oc([C@H]3CCN(Cc4cccc(Cl)c4)C3)nc2c1	?	-27%[70.6 µM]	-6%[88.5 µM]	?	i
CC1(CNc2ccccc2)COc2ccc(C(=O)NCc3ccc(F)cc3)cc2N1 (stereo unspecified)	71µM*	-19%[70.6 µM]	0%[88.5 µM]	45µM*	i
CCCC(=O)N1Cc2ccccc2CC2(CCCCN2Cc2ccncc2)C1 (stereo unspecified)	?	.	i	?	.
CN1CCCCCC(O)c2cc(C(=O)NC3CCN(Cc4ccccc4)CC3)ccc21 (stereo unspecified)	11µM*	?	3%	?	i
